# Data taken from PubChem BioAssay AID1159580 (chemical genetic matrix, 2015).
# Where “and” joins values, the source holds several entries; their conditions need not be identical. Equal entries are not always repeated. In all, about 5,500 compounds went through this assay and about 2,000 (36%) were called active. Roughly 18% stayed inconclusive and do not appear here. Rule as the data show it: active = normalized growth mostly below about 0.91 (no sharp cut-off); inconclusive = no clear call, values can overlap the other calls; inactive = mostly above about 0.92. The list shows a part of the results.
# Assay: chemical genetic growth profiling, strain panel (AID 1159580);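 also: tested at 20 µM; growth read once vehicle control cultures reached saturation at 30 °C; 1 = growth at the plate median or of vehicle wells; lower values mean less growth of the strain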
# Settings: S. cerevisiae deletion strains, growth OD
compound,measurement,setting,value
CC(C(=O)O)c1ccc(-c2ccccc2)c(F)c1 (stereo unspecified),normalized growth,"locus YAL013W, strain DEP1, stronger effect = lower value",0.952 (inactive)
same,normalized growth,"locus YAL021C, strain ccr4, stronger effect = lower value",0.978 (inactive)
same,normalized growth,"locus YAL026C, strain drs2, stronger effect = lower value",0.949 (inactive)
same,normalized growth,"locus YAL030W, strain snc1, stronger effect = lower value",0.99 (inactive)
same,normalized growth,"locus YBL061C, strain skt5, stronger effect = lower value",1 (inactive)
same,normalized growth,"locus YBR009C, strain hhf1, stronger effect = lower value",0.984 (inactive)
same,normalized growth,"locus YBR021W, strain FUR4, stronger effect = lower value",0.936 (inactive)
same,normalized growth,"locus YBR023C, strain chs3, stronger effect = lower value",1.02 (inactive)
same,normalized growth,"locus YBR171W, strain sec66, stronger effect = lower value",0.968 (inactive)
same,normalized growth,"locus YBR229C, strain ROT2, stronger effect = lower value",0.993 (inactive)
same,normalized growth,"locus YBR231C, strain swc5, stronger effect = lower value",0.974 (inactive)
same,normalized growth,"locus YBR279W, strain paf1, stronger effect = lower value",1.01 (inactive)
same,normalized growth,"locus YCL011C, strain gbp2, stronger effect = lower value",1 (inactive)
same,normalized growth,"locus YCL016C, strain dcc1, stronger effect = lower value",1.02 (inactive)
same,normalized growth,"locus YCL029C, strain bik1, stronger effect = lower value",0.944 (inactive)
same,normalized growth,"locus YCL061C, strain MRC1, stronger effect = lower value",0.99 (inactive)
same,normalized growth,"locus YCL069W, strain vba3, stronger effect = lower value",0.99 (inactive)
same,normalized growth,"locus YCR088W, strain abp1, stronger effect = lower value",0.978 (inactive)
same,normalized growth,"locus YDL005C, strain med2, stronger effect = lower value",0.965 (inactive)
same,normalized growth,"locus YDL035C, strain GPR1, stronger effect = lower value",0.958 (inactive)
same,normalized growth,"locus YDL040C, strain nat1, stronger effect = lower value",0.995 (inactive)
same,normalized growth,"locus YDL074C, strain BRE1, stronger effect = lower value",0.959 (inactive)
same,normalized growth,"locus YDL101C, strain DUN1, stronger effect = lower value",1.01 (inactive)
same,normalized growth,"locus YDL185W, strain tfp1, stronger effect = lower value",0.869 (active)
same,normalized growth,"locus YDL192W, strain arf1, stronger effect = lower value",0.974 (inactive)
same,normalized growth,"locus YDR001C, strain nth1, stronger effect = lower value",0.977 (inactive)
same,normalized growth,"locus YDR069C, strain doa4, stronger effect = lower value",1.02 (inactive)
same,normalized growth,"locus YDR101C, strain arx1, stronger effect = lower value",0.917 (active)
same,normalized growth,"locus YDR137W, strain rgp1, stronger effect = lower value",0.821 (active)
same,normalized growth,"locus YDR159W, strain sac3, stronger effect = lower value",0.913 (inactive)
same,normalized growth,"locus YDR162C, strain NBP2, stronger effect = lower value",0.936 (inactive)
same,normalized growth,"locus YDR195W, strain ref2",0.985 (inactive)
same,normalized growth,"locus YDR297W, strain sur2, stronger effect = lower value",0.992 (inactive)
same,normalized growth,"locus YDR318W, strain mcm21, stronger effect = lower value",0.979 (inactive)
same,normalized growth,"locus YDR334W, strain swr1, stronger effect = lower value",0.972 (inactive)
same,normalized growth,"locus YDR335W, strain msn5, stronger effect = lower value",1.01 (inactive)
same,normalized growth,"locus YDR388W, stronger effect = lower value",0.963 (inactive)
same,normalized growth,"locus YDR392W, strain spt3, stronger effect = lower value",0.748 (inactive)
same,normalized growth,"locus YDR502C, strain sam2, stronger effect = lower value",0.968 (inactive)
same,normalized growth,"locus YEL003W, strain gim4, stronger effect = lower value",0.967 (inactive)
same,normalized growth,"locus YEL037C, strain rad23, stronger effect = lower value",0.983 (inactive)
same,normalized growth,"locus YEL061C, strain CIN8 (second series), stronger effect = lower value",0.979 (inactive)
same,normalized growth,"locus YEL061C, strain CIN8, stronger effect = lower value",0.963 (inactive)
same,normalized growth,"locus YER015W, strain faa2, stronger effect = lower value",1 (inactive)
same,normalized growth,"locus YER016W, strain bim1, stronger effect = lower value",0.971 (inactive)
same,normalized growth,"locus YER110C, stronger effect = lower value",0.974 (inactive)
same,normalized growth,"locus YER111C, strain swi4, stronger effect = lower value",0.977 (inactive)
same,normalized growth,"locus YER155C, strain BEM2 (second series), stronger effect = lower value",0.979 (inactive)
same,normalized growth,"locus YER155C, strain BEM2, stronger effect = lower value",0.93 (inactive)
same,normalized growth,"locus YER167W, strain BCK2, stronger effect = lower value",0.974 (inactive)
same,normalized growth,"locus YFR010W, strain ubp6, stronger effect = lower value",0.997 (inactive)
same,normalized growth,"locus YGL078C, strain dbp3, stronger effect = lower value",0.913 (active)
same,normalized growth,"locus YGL086W, strain mad1, stronger effect = lower value",0.974 (inactive)
same,normalized growth,"locus YGL167C, strain pmr1, stronger effect = lower value",0.983 (inactive)
same,normalized growth,"locus YGL173C, strain kem1, stronger effect = lower value",0.968 (inactive)
same,normalized growth,"locus YGL227W, strain vid30, stronger effect = lower value",0.991 (inactive)
same,normalized growth,"locus YGL240W, strain doc1, stronger effect = lower value",0.953 (inactive)
same,normalized growth,"locus YGL248W, strain PDE1, stronger effect = lower value",1 (inactive)
same,normalized growth,"locus YGL253W, strain hxk2, stronger effect = lower value",0.98 (inactive)
same,normalized growth,"locus YGR135W, strain pre9, stronger effect = lower value",1.04 (inactive)
same,normalized growth,"locus YGR252W, strain gcn5, stronger effect = lower value",1.04 (inactive)
same,normalized growth,"locus YHR013C, strain ard1, stronger effect = lower value",1.05 (inactive)
same,normalized growth,"locus YHR027C, strain rpn1, stronger effect = lower value",0.994 (inactive)
same,normalized growth,"locus YHR030C, strain SLT2, stronger effect = lower value",0.944 (inactive) and 0.704 (active)
same,normalized growth,"locus YHR079C, strain IRE1 (second series), stronger effect = lower value",0.959 (inactive)
same,normalized growth,"locus YHR079C, strain IRE1, stronger effect = lower value",0.774 (active)
same,normalized growth,"locus YHR094C, strain hxt1, stronger effect = lower value",0.951 (inactive)
same,normalized growth,"locus YHR129C, strain ARP1, stronger effect = lower value",0.99 (inactive)
same,normalized growth,"locus YHR142W, strain chs7, stronger effect = lower value",1.01 (inactive)
same,normalized growth,"locus YHR200W, strain rpn10, stronger effect = lower value",0.978 (inactive)
same,normalized growth,"locus YIL066C, strain RNR3, stronger effect = lower value",0.981 (inactive)
same,normalized growth,"locus YIL073C, strain SPO22, stronger effect = lower value",1.01 (inactive)
same,normalized growth,"locus YIL125W, strain kgd1, stronger effect = lower value",0.868 (active)
same,normalized growth,"locus YIR030C, strain dcg1, stronger effect = lower value",0.963 (inactive)
same,normalized growth,"locus YJL092W, strain hpr5, stronger effect = lower value",0.99 (inactive)
same,normalized growth,"locus YJL095W, strain BCK1 (second series), stronger effect = lower value",0.988 (inactive)
same,normalized growth,"locus YJL095W, strain BCK1, stronger effect = lower value",1 (inactive) and 0.73 (active)
same,normalized growth,"locus YJL115W, strain asf1, stronger effect = lower value",0.982 (inactive)
same,normalized growth,"locus YJL129C, strain trk1, stronger effect = lower value",0.933 (inactive)
same,normalized growth,"locus YJL134W, strain LCB3, stronger effect = lower value",0.975 (inactive)
same,normalized growth,"locus YJL154C, strain vps35, stronger effect = lower value",0.984 (inactive)
same,normalized growth,"locus YJL164C, strain tpk1, stronger effect = lower value",0.992 (inactive)
same,normalized growth,"locus YJL166W, strain qcr8, stronger effect = lower value",1.01 (inactive)
same,normalized growth,"locus YJL168C, strain set2, stronger effect = lower value",0.959 (inactive)
same,normalized growth,"locus YJL187C, strain SWE1 (second series), stronger effect = lower value",0.989 (inactive)
same,normalized growth,"locus YJL187C, strain SWE1, stronger effect = lower value",0.985 (inactive)
